Records with an inconclusive call do not appear. Activity calls are given as the source filed them. Rule for the calls, unless noted: active = hit-call score of the fitted dose curve at least 0.9, where 1 is the maximum; inactive = score below 0.9.

Test [1] can be described thus: ATG_PBREM_CIS: Attagene CIS-FACTORIAL HepG2 Assay for human Phenobarbital-responsive Enhancer Module (PBREM) (AID 2282955). Conditions: HepG2 PBREM cis-reporter, Attagene multiplexed transcription; actives raise or lower the signal. The essentials:
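Fluorescence of labelled reporter cDNA fragments, resolved by capillary electrophoresis, gives mRNA induction in transfected HepG2 cells treated for 24 h; DMSO serves as negative control and baseline.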

The target of test [2] is Paired box protein Pax-6 (Homo sapiens) (UniProt P26367). The experiment in a line: ATG_Pax6_CIS: Attagene CIS-FACTORIAL HepG2 Assay for human Paired Box 6 (PAX6) (AID 2282956). To be noted: HepG2 CIS-FACTORIAL PAX6 reporter transcription, RNA readout; actives raise or lower the signal. In outline: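 Multiplexed cis-reporter HepG2 system; 24 h treatment; reporter mRNA read by RT-PCR/CE fluorescence; bidirectional fit vs DMSO.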
Paired box protein Pax-6 (Homo sapiens), sequence (P26367 whole entry, looked up): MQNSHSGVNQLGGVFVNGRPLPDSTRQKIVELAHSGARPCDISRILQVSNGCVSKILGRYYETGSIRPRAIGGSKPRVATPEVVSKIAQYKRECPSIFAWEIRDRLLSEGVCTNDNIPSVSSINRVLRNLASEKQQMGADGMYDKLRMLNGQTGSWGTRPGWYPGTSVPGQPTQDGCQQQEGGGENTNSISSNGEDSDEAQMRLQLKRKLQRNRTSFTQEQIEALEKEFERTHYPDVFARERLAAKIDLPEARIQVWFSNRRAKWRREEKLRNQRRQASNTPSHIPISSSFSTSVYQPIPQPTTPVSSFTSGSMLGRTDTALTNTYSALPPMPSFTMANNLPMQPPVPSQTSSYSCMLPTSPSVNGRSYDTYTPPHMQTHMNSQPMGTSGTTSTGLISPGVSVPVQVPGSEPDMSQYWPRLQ

Test [3] is described as follows: ATG_PXRE_CIS: Attagene CIS-FACTORIAL HepG2 Assay for human Pregnane X Receptor Element (PXRE) (AID 2282957). To be noted: HepG2 Attagene CIS-FACTORIAL PXRE reporter, mRNA; actives raise or lower the signal. The essentials: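 Cells: HepG2, transiently transfected reporter units under cis promoter control. Exposure: 24 h. Detection: reporter mRNA via RT-PCR/CE fluorescence; bidirectional fitting, DMSO-referenced.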

A short description of test [4]: ATG_PPRE_CIS: Attagene CIS-FACTORIAL HepG2 Assay for human Peroxisome Proliferator-activated Response Element (PPRE) (AID 2282958). To be noted: HepG2 PPRE cis-element reporter, Attagene transcription factor profiling; actives raise or lower the signal. In outline: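 Cells are first transfected transiently with the multiplexed reporter library, then dosed for 24 h. Total RNA is reverse-transcribed, amplified, fluorescently end-labeled and HpaI-cut before capillary electrophoresis; activity is fitted bidirectionally against DMSO controls.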

A short description of test [5]: ATG_RORE_CIS: Attagene CIS-FACTORIAL HepG2 Assay for human RAR-related Orphan Receptor Element (RORE) (AID 2282959). Conditions: HepG2 Attagene cis-factorial RORE reporter, mRNA; actives raise or lower the signal. In outline:
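Cells were HepG2 carrying transfected cis-regulated reporter constructs, dosed for 24 hours. Total RNA was reverse-transcribed and reporter cDNA amplified, fluorescently labeled and sized by capillary electrophoresis. Activity was fitted bidirectionally relative to DMSO.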

Test [6] is described as follows: ATG_Sox_CIS: Attagene CIS-FACTORIAL HepG2 Assay for human SRY-box transcription factor (SOX) (AID 2282960). Conditions: HepG2 Attagene cis-factorial SOX reporter, mRNA; actives raise or lower the signal. The essentials:
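Transient MRTU transfection of HepG2; 24 h compound incubation; TriZol RNA, oligo(dT) RT, PCR, 6-FAM primer extension, HpaI cut, CE. Bidirectional fit, DMSO = baseline.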

Test [7] concerns the target Transcription factor Sp1 (Homo sapiens) (UniProt P08047). As to the kind of experiment: ATG_Sp1_CIS: Attagene CIS-FACTORIAL HepG2 Assay for human Specificity Protein 1 (Sp1) (AID 2282961). Conditions: HepG2 Sp1 cis-reporter transcription, actives raise or lower the signal. The essentials:
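Endogenous Sp1 activity was gauged in human liver HepG2 cells bearing transfected reporter units under a cis-regulating promoter. After 24 h dosing, reporter mRNA was quantified by RT-PCR with capillary electrophoresis, and activity fitted bidirectionally versus DMSO.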

Test [8] in a line: ATG_SREBP_CIS: Attagene CIS-FACTORIAL HepG2 Assay for human Sterol Regulatory Element Binding (SREBP) (AID 2282962). To be noted: HepG2 Attagene cis-factorial SREBP reporter, mRNA; actives raise or lower the signal. The essentials: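 mRNA induction of transfected cis-promoter reporters in HepG2 cells, 24 h post-dose. Detection: RT-PCR with 6-FAM-labelled products, HpaI digest, capillary electrophoresis. DMSO served as negative control and baseline.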

Test [9] deals with Signal transducer and activator of transcription 3 (Homo sapiens) (UniProt P40763). As to the kind of experiment: ATG_STAT3_CIS: Attagene CIS-FACTORIAL HepG2 Assay for human Signal Transducer and Activator of Transcription 3 (STAT3) (AID 2282963). To be noted: HepG2, Attagene cis-factorial STAT3 reporter transcription; actives raise or lower the signal. In outline:
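Endogenous STAT3-responsive cis-element activity was read in transiently transfected HepG2 cells after 24 h treatment. Reporter transcripts were quantified via RT-PCR and capillary electrophoresis, with DMSO as negative control and bidirectional curve fitting.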

Test [10] can be described thus: ATG_TA_CIS: Attagene CIS-FACTORIAL HepG2 Assay for human TA Basal Promoter (AID 2282964). Conditions: HepG2 Attagene CIS-factorial TA basal promoter reporter; actives raise or lower the signal. In outline: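 Read-out: fluorescent reporter-transcript fragments resolved by capillary electrophoresis after RT-PCR and HpaI digestion. Source: HepG2 cells carrying transiently transfected multi-reporter cis constructs, treated 24 h. Endpoint fitted bidirectionally relative to DMSO.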

The nature of test [11]: ATG_TCF_b_cat_CIS: Attagene CIS-FACTORIAL HepG2 Assay for human T-Cell-Factor with beta-catenin (TCF/b-cat) (AID 2282965). Conditions: HepG2 TCF/beta-catenin cis-reporter transcription, actives raise or lower the signal. In outline:
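Endogenous TCF/LEF activity read as reporter transcript level via RT-PCR and capillary electrophoresis fluorescence in transfected HepG2, 24 h exposure; gain or loss of signal fitted against DMSO controls.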

Test [12] is described as follows: ATG_TAL_CIS: Attagene CIS-FACTORIAL HepG2 Assay for human TAL Basal Promoter (AID 2282966).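 Note: background control endpoint measuring basal TAL promoter reporter mRNA not a specific factor.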 To be noted: HepG2 Attagene cis-factorial TAL promoter reporter; actives raise or lower the signal. In outline: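 RT-PCR plus capillary electrophoresis quantifies reporter mRNA induction in transiently transfected HepG2 cells after 24 h chemical treatment. DMSO serves as negative control and baseline for bidirectional fitting.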

Test [13] is described as follows: ATG_TGFb_CIS: Attagene CIS-FACTORIAL HepG2 Assay for human Transforming Growth Factor (TGF) (AID 2282967). Conditions: HepG2 Attagene CIS TGFb reporter, mRNA transcription; actives raise or lower the signal. In outline:
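Transient MRTU transfection of HepG2 (FuGene 6). Dose 24 h. TriZol RNA, oligo(dT) RT, PCR, 6-FAM primer extension, HpaI cut, CE. Bidirectional fit, DMSO = baseline.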

Test [14] deals with Estrogen receptor (Homo sapiens) (UniProt P03372). The experiment in a line: ATG_ERa_TRANS: Attagene TRANS-FACTORIAL HepG2 Assay for human Estrogen Receptor alpha (ERa) (AID 2282970; active = hit-call score of the fitted dose curve at least 0.9, where 1 is the maximum). To be noted: HepG2 Attagene TRANS ERa GAL4 reporter, mRNA. In outline:
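Cells: HepG2, transiently transfected. Construct: GAL4-UAS reporter units regulated by exogenous NR-Gal4 chimeras. Time: 24 h. Detection: reporter mRNA by RT-PCR, capillary electrophoresis, fluorescence. Baseline: DMSO, upward fitting.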

Test [15] addresses X-box-binding protein 1 (Homo sapiens) (UniProt P17861). The experiment in a line: ATG_Xbp1_CIS: Attagene CIS-FACTORIAL HepG2 Assay for human X-box Binding Protein 1 (XBP1) (AID 2282972). Conditions: HepG2 XBP1 cis-element reporter, Attagene multiplex; actives raise or lower the signal. The essentials:
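Fluorescence-labelled cDNA fragments from reporter transcripts, separated by capillary electrophoresis, give the signal. Source: HepG2 cells transfected with promoter-driven reporter units, harvested 24 h post-dose. DMSO served as reference for bidirectional curve fitting.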

Test [16] in a line: ATG_M_19_TRANS: Attagene TRANS-FACTORIAL HepG2 Assay for M19 Transcription Factor (Internal Marker) (AID 2282974; active = hit-call score of the fitted dose curve at least 0.9, where 1 is the maximum). Conditions: HepG2 Attagene TRANS-FACTORIAL M19 internal marker reporter. In outline: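 Cells: human HepG2, transiently transfected with multiplexed reporter transcription units. Exposure: 24 h. Detection: RT-PCR of reporter mRNA with capillary electrophoresis. Analysis: gain-of-signal vs DMSO.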

A short description of test [17]: ATG_GAL4_TRANS: Attagene TRANS-FACTORIAL HepG2 Assay for GAL4 (Internal Marker) (AID 2282976; active = hit-call score of the fitted dose curve at least 0.9, where 1 is the maximum). Conditions: HepG2 Attagene TRANS GAL4 internal marker reporter. The essentials:
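In transfected human HepG2 liver cells dosed 24 h, GAL4 reporter mRNA serves as a baseline marker. Detection by RT-PCR with fluorescent capillary electrophoresis, activity fitted upward relative to DMSO.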

Test [18] is described as follows: ATG_VDRE_CIS: Attagene CIS-FACTORIAL HepG2 Assay for human Vitamin D Receptor Element (VDRE) (AID 2282968). Conditions: HepG2 VDRE cis-reporter transcription, actives raise or lower the signal. In outline: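 Reporter mRNA induction, quantified by capillary electrophoresis of fluorescently labelled RT-PCR products, was read 24 h after dosing HepG2 cells carrying transiently transfected cis-regulated reporter units; gain or loss relative to DMSO.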

Test [19] concerns the target Steroid hormone receptor ERR1 (Homo sapiens) (UniProt P11474). The experiment in a line: ATG_ERRa_TRANS: Attagene TRANS-FACTORIAL HepG2 Assay for human Estrogen-Related Receptor alpha (ERRa) (AID 2282971; active = hit-call score of the fitted dose curve at least 0.9, where 1 is the maximum). To be noted: HepG2 Attagene TRANS reporter, ERRa transactivation. In outline: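 Reporter transcripts from ERRa-Gal4 chimera activity measured in transiently transfected human HepG2 cells 24 hours after dosing, using RT-PCR with 6-FAM primer extension, HpaI digestion and capillary electrophoresis; DMSO is baseline.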

Test [20] deals with Nuclear receptor subfamily 1 group I member 3 (Homo sapiens) (UniProt Q14994). As to the kind of experiment: ATG_CAR_TRANS: Attagene TRANS-FACTORIAL HepG2 Assay for human Constitutive Androstane Receptor (CAR) (AID 2282969; active = hit-call score of the fitted dose curve at least 0.9, where 1 is the maximum;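 note: activators raise reporter mRNA above DMSO so AC50 marks induction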). Conditions: HepG2 Attagene TRANS-FACTORIAL CAR reporter. The essentials: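 Readout is reporter mRNA induction, quantified by fluorescent primer extension and capillary electrophoresis after RT-PCR. Cells were HepG2 transiently carrying chimeric NR-Gal4 constructs with GAL4-UAS reporters, treated for 24 h; activity scored upward from DMSO.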
Nuclear receptor subfamily 1 group I member 3 (Homo sapiens), sequence (Q14994 whole entry, looked up, the tested form may be a part): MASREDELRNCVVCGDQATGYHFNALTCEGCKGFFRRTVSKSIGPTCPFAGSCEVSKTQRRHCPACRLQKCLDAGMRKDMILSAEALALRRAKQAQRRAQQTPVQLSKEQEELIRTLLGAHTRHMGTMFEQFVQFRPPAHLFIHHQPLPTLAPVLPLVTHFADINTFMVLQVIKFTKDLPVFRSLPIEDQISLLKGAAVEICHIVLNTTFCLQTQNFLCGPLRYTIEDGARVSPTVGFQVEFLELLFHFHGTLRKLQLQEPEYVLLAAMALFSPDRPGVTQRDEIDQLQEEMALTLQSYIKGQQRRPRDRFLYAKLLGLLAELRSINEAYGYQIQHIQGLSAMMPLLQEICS

Estrogen receptor (Homo sapiens), sequence (P03372 whole entry, looked up, the tested form may be a part): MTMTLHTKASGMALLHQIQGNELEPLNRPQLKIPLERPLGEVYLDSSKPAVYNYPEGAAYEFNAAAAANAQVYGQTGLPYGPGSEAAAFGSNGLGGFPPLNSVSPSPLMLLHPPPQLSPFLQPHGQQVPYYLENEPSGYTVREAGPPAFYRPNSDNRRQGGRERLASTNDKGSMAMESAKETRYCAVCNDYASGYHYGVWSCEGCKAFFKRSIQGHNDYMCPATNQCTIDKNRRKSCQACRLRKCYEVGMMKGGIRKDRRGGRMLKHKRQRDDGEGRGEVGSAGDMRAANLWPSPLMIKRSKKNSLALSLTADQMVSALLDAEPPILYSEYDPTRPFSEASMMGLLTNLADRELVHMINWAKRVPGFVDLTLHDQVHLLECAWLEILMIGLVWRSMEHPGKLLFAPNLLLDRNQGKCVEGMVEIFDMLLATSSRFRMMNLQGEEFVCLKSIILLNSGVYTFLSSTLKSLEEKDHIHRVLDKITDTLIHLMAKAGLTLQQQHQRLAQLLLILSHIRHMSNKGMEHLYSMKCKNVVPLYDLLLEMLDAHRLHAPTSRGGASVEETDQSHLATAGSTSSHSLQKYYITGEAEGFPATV
X-box-binding protein 1 (Homo sapiens), sequence (P17861 whole entry, looked up, the tested form may be a part): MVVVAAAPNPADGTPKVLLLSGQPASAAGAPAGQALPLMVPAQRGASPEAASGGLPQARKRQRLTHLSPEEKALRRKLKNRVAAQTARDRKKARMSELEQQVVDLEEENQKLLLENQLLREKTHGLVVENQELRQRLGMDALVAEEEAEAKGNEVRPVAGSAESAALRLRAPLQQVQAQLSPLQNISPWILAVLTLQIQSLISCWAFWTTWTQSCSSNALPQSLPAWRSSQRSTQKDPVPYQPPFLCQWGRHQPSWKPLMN
Signal transducer and activator of transcription 3 (Homo sapiens), sequence (P40763 whole entry, looked up): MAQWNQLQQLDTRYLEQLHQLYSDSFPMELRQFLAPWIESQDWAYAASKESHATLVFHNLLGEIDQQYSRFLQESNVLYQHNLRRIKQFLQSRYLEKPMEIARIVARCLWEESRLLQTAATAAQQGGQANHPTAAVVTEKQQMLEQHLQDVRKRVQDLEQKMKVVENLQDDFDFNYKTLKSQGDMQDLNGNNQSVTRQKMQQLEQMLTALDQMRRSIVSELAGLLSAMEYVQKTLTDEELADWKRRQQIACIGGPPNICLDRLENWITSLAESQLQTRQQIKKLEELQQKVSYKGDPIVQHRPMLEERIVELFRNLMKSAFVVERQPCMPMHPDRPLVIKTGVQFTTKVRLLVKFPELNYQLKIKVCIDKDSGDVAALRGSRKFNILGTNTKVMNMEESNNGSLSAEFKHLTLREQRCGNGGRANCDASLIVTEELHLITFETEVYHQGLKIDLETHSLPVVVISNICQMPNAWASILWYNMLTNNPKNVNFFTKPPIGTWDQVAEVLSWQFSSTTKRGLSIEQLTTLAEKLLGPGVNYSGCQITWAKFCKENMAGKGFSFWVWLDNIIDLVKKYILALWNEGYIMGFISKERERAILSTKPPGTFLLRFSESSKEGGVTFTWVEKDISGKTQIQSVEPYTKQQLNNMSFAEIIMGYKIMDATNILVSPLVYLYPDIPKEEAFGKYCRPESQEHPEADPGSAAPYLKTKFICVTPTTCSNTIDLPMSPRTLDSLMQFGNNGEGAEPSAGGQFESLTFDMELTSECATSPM
Transcription factor Sp1 (Homo sapiens), sequence (P08047 whole entry, looked up): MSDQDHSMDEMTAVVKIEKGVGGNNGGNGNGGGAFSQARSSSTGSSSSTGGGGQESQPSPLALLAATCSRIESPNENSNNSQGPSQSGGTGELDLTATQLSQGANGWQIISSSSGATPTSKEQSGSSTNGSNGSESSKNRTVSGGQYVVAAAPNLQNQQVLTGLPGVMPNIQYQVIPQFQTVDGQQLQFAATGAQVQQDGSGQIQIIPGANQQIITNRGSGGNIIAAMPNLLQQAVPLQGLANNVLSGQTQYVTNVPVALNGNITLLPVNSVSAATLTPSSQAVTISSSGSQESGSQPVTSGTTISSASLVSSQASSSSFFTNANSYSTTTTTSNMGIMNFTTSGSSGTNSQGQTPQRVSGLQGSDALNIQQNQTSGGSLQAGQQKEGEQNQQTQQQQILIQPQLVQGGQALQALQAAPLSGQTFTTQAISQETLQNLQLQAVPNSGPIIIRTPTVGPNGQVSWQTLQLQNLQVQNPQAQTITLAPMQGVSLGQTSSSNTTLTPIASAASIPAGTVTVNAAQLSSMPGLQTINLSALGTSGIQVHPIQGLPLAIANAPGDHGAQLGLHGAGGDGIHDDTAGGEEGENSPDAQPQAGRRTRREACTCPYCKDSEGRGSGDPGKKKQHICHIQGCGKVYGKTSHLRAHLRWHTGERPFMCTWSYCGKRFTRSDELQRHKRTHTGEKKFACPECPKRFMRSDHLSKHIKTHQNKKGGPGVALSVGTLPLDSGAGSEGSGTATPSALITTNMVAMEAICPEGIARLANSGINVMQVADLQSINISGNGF
Steroid hormone receptor ERR1 (Homo sapiens), sequence (P11474 whole entry, looked up, the tested form may be a part): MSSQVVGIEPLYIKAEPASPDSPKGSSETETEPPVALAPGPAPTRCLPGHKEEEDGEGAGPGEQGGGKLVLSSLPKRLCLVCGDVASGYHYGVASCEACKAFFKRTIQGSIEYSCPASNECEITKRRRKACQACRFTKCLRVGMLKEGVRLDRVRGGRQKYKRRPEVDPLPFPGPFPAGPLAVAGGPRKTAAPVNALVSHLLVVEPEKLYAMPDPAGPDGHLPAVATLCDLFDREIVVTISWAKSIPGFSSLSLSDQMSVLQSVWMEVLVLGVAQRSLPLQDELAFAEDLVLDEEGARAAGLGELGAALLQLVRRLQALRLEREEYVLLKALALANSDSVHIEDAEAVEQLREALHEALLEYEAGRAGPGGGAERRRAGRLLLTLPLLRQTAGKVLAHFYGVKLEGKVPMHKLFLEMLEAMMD

With `COc1ccc(C(=O)c2ccccc2)c(O)c1`, the AC50 (commonly the midpoint of the concentration-response curve, whichever way the signal moves) is 85.9 µM (active) in test [1]; 149 µM (active) in test [2]; 26.7 µM (active) in test [3]; 121 µM (active) in test [4]; 100 µM (active) in test [5]; 121 µM (active) in test [10]. For the same compound, the AC50 in test [13] is 156 µM (active); in test [14], 6.43 µM (active). The call in test [6], in [7], in test [8], in test [9], in [11] and in test [12] was inactive. Besides, the compound was classed as inactive in [15], in [16] and in test [17].
Take `Cc1ccc([N+](=O)[O-])cc1N`: the result in test [1], in test [2], in [4], in test [5], in test [6] and in test [7] was inactive. In addition, the outcome in test [8], in test [9], in test [10], in test [11], in [12] and in test [13] was inactive. Further, the result in test [18], in [14], in test [15] and in [17] was inactive. The AC50 in test [3] is 45.4 µM (active).
Consider `CCC(C)C(=O)OCCc1ccccc1` (stereo not given), for which the result in test [1], in test [2], in test [3], in test [4], in [5] and in test [6] was inactive. Also, the outcome in test [7], in test [8], in test [9], in [10], in [11] and in [12] was inactive. For the same compound, the call in [13], in test [14] and in test [15] was inactive.
For `C=C(C)C(=O)OCCOC(=O)C(=C)C`, the outcome in [1], in test [2], in [3], in [4], in test [5] and in test [6] was inactive. The outcome in test [7], in [8], in test [9], in test [10], in test [11] and in test [12] was inactive. Further, the call in test [18], in test [14], in test [19], in test [15] and in test [17] was inactive.
For `O=C(Cl)c1c(Cl)c(Cl)c(C(=O)Cl)c(Cl)c1Cl`, the outcome in test [1], in test [2], in [4], in [5], in test [6] and in [7] was inactive. Besides, the result in test [8], in [9], in [10], in test [11], in [12] and in [14] was inactive. The call in [19], in test [15] and in test [17] was inactive. The AC50 in test [3] is 27.9 µM (active).
For `Nc1cccc(N)n1`, the outcome in test [1], in test [2], in test [3], in test [4], in [5] and in test [6] was inactive. Further, the compound was classed as inactive in [7], in [8], in test [9], in test [11], in [12] and in test [18]. In addition, the compound was called inactive in test [20], in test [15], in [16] and in test [17].
Take `C=C(C)C(=O)OCC(O)COc1ccc(C(C)(C)c2ccc(OCC(O)COC(=O)C(=C)C)cc2)cc1` (stereo not given): the result in test [1], in test [5], in [7], in test [9], in [11] and in test [12] was inactive. In addition, the compound was called inactive in test [20], in test [16] and in test [17]. Also, the AC50 is 42.2 µM (active) in test [2]; 2.17 µM (active) in test [3]; 14.7 µM (active) in [4]; 65 µM (active) in [6]; 51 µM (active) in [8]; 28.3 µM (active) in test [10]. The AC50 was 9.75 µM (active) in test [18] and 26.3 µM (active) in test [15].
Take `CC1(C)CC(O)CC(C)(C)N1[O]`: the outcome in test [1], in [2], in test [3], in test [4], in test [5] and in test [6] was inactive. Moreover, the call in test [7], in test [8], in test [9], in [10], in test [11] and in test [12] was inactive. Moreover, the result in test [13], in test [18] and in test [17] was inactive.

For the origin of these results see PubChem BioAssay (EPA / NIEHS).
